Screening data deposited in PubChem by National Center for Advancing Translational Sciences (NCATS).
MCF10A rerep: DNA re-replication induction in MCF 10a cells; MCF 10A DNA re-replication, Hoechst nuclear intensity, 48 h; Potency, µM (doses to about 46.1 µM), for inactives: top-dose activity, positive = re-replication, hits mostly activators; AID 624296; 350,000 tested, 2.9% active; also: % of control where 0% means no effect; nearly all actives have a fitted effect of over 50% in size
KB-3-1 cytotox: KB-3-1 parental cell cytotoxicity; AID 1347075; Potency, µM (titrated, usually from 46.1 µM), hits mostly cytotoxic; KB-3-1 viability, CellTiter-Glo ATP luminescence, 72 h; 400,000 tested, 1.4% active; also: % is scaled to controls: 0 for no effect and ±100 for the full control effect; nearly all actives have a fitted effect of over 60% in size
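Cytotoxicity in the drug-sensitive parental line KB-3-1 was scored as loss of CellTiter-Glo luminescence following 72 h incubation with compound. Values come from curve fitting of normalized concentration-response data.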
KB-V1 cytotox: KB-V1 MDR subline cytotoxicity. KB-V1 MDR cells viability, CellTiter-Glo, 72 h. Potency, µM (series often up to 46.1 µM), hits mostly cytotoxic. 400,000 tested, 3.4% active; also: % is scaled to controls: 0 for no effect and ±100 for the full control effect; nearly all actives have a fitted effect of over 60% in size
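Compound-treated KB-V1 multidrug-resistant cells, 72 h, 37 degrees C; viability by CellTiter-Glo. Fitted qHTS curves give the values.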
HT1080NT lethal: kills 2HG-producing HT-1080-NT fibrosarcoma cells | HT-1080-NT fibrosarcoma viability, CellTiter-Glo ATP luminescence, 48 h | Potency, µM (series often up to 46.1 µM), without a hit: at the top dose activity, negative = less viability, usual class: cytotoxic | 360,000 tested, 1.6% active;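 also: NT is the 2HG producing partner of a matched IDH1 knockdown line; 0% = DMSO-treated cells and -100% = media-only wells without cells; nearly all actives have a fitted effect of over 55% in size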
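Toxicity toward the 2HG-producing NT line was scored as %Activity, normalised to DMSO and no-cell wells, from CellTiter-Glo luminescence after 48 hours' treatment.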
SW480 rereplic: DNA re-replication induction in SW480 cells. SW480 DNA re-replication, Hoechst DNA content imaging, 48 h. Potency, µM (top dose mostly 46.1 µM), for the others: at the highest dose re-replication activation, hits mostly activators. 340,000 tested, 1.8% active. AID 624297; also: % of control where 0% means no effect; nearly all actives have a fitted effect of over 55% in size
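250 cells/well; 23 nL cpd via pin tool; 48 hr, 37 C, 5% CO2; Hoechst 40 min; imager read of total nuclear intensity, ex 405/em 500-530 nm.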
HT1080 IDH1KD tx: HT-1080 IDH1 knockdown cell toxicity (counter line); AID 686971; HT-1080 IDH1 knockdown viability, ATP luminescence, 48 h; 360,000 tested, 2% active; Potency, µM (series often up to 46.1 µM), without a hit: at the highest dose activity, negative = toxicity, most hits filed as cytotoxic;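 also: 0% = DMSO wells and -100% = cell-free medium wells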
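In this qHTS, HT-1080 cells depleted of IDH1 are exposed for 48 h at 37 °C to compound titrations. Toxicity is scored from CellTiter-Glo luminescence, with DMSO as full viability and medium alone as none.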
The depositor's hits bear a star; i = inactive; ? = inconclusive; · = no result given. Only some compounds are listed: those with a hit (about 7.9% of all), similar ones and a draw of the others. Calls follow the shape of the dose curve; as a rule, active = well fitted curve in the direction sought with a large enough effect; inconclusive = small, poorly fitted or top-dose-only effect, or another doubt; inactive = no such curve, though single readings can be large; an effect the other way counts as inactive or inconclusive. Potency is read from the fitted curve at half-maximal effect.

SMILES | MCF10A rerep | KB-3-1 cytotox | KB-V1 cytotox | HT1080NT lethal | SW480 rereplic | HT1080 IDH1KD tx
NC(=O)Nc1cc(Cl)ccc1Cl | -4% | i | i | 13% | -9% | 8%
C/C(=N/Nc1nc(-c2ccccc2)cc(-c2ccc(F)cc2)n1)c1cccc(N)c1 | 2% | ? | 5.2µM* | ? | ? | ?
COc1ccc(CNC(=O)c2cc(-c3ccncc3)nc3c(C)cc(C)cc23)cc1OC | ? | i | 23µM* | -18% | -2% | -10%
CC1CCCC(C)N1C(=O)COC(=O)c1cccc(S(=O)(=O)N(C)c2ccccc2)c1 (stereo not given) | 17% | i | i | -2% | -35% | -11%
COc1ccc(NC(=O)CSC2=C(C#N)C(c3ccco3)C(C(=O)Nc3nc4ccccc4s3)=C(C)N2)cc1 (stereo not given) | ? | ? | i | -22% | 9.2µM* | -18%
O=C(Nc1ccc(Cn2cccn2)cc1)c1ccc(COc2cccc(Br)c2)cc1 | ? | 0.73µM* | 9.2µM* | -15% | -1% | ?
Cn1c(=O)c2c(nc(SCC(=O)N3CCCCCC3)n2C)n(C)c1=O | -3% | i | 15µM* | 0% | 3% | -13%
Cc1ccnc(Sc2ccc([N+](=O)[O-])cc2[N+](=O)[O-])n1 | ? | ? | ? | ? | 12µM* | ?
CCO/C=N/Nc1nc(C(F)(F)F)nc2c1cnn2Cc1ccccc1 | 18µM* | i | i | -19% | ? | -17%
Cc1ccc(NC(=O)Cn2c(-c3ccc(F)cc3)cnc2SCC(=O)Nc2c(C)cccc2C)cc1 | 4.6µM* | i | i | -29% | ? | ?
CCOc1ccc(-c2nc(CSCC(=O)NCCc3ccccc3)c(C)o2)cc1 | · | i | i | · | · | ·
O=C(Nc1ccc(N2CCN(C(=O)c3ccccc3)CC2)cc1)c1cccnc1 | 5% | i | ? | 24% | 2% | 3%
Cc1cc(-c2ccc(C(C)C)c(S(=O)(=O)N3CCN(c4ccccn4)CC3)c2)on1 | 4.1µM* | ? | ? | 2% | ? | -2%
NC1=C([N+](=O)[O-])C(c2ccc3c(c2)OCO3)C2=C(CCCC2=O)O1 (stereo not given) | -4% | ? | i | -2% | ? | 10%
Cc1ccc(C)c2c1cc(C)c1nnc(SCC(=O)N3CCCc4ccccc43)n12 | 4% | ? | 9.2µM* | 0% | -141% | -5%
COc1ccc(CCNC(=O)c2ccc3c(c2)N=C(C)c2cc(C)ccc2S3)cc1OC | · | i | i | · | · | ·
O=C(COC(=O)c1ccccc1OCc1ccccc1Cl)NC1CC1 | -5% | i | i | -2% | -2% | -20%
COC(=O)N1CCN(c2ccc(Cl)c(Cl)c2)CC1 | 20% | ? | 23µM* | -2% | -1% | 6%
Cc1ccc2c(CC(=O)OCC(=O)N(CC(C)C)c3c(N)n(Cc4ccccc4)c(=O)[nH]c3=O)coc2c1 | ? | i | i | ? | 6.5µM* | -16%
Cc1cc(-n2c(C)cc(C(=S)N3CCOCC3)c2C)ccc1Br | ? | ? | 8.2µM* | 7% | 1% | -2%
COc1ccc(Cc2nnc(SCC(=O)Nc3ncc(C)s3)o2)cc1 | 0% | ? | ? | -4% | 11% | -4%
Oc1ccc[n+](/C=C\c2ccccc2)c1 | -2% | i | i | 12% | -7% | 6%
CC(C)(C)OC(=O)[C@H](Cc1ccccc1)NC(=O)c1[nH]cnc1C(=O)Nc1ccccc1F | · | ? | 21µM* | -22% | · | ?
CC(C)OCc1cc(CN2CCN(c3ccccc3)CC2)c(O)c2ncccc12 | · | ? | 6.5µM* | · | · | ·
CC(C)[Si]1(C(C)C)OCC2OC(n3cnc4c(N)ncnc43)C(N)C2O[Si](C(C)C)(C(C)C)O1 (stereo not given) | 13µM* | i | i | -18% | ? | ?
